40 compounds from PubChem BioAssay (NCI) can be followed below.

Several values for one entry are separate records, joined by “and”; a condition that tells them apart may be missing. Identical values can stand only once. The panel holds about 83,000 compounds, 20% with a hit somewhere; the sample as a whole holds those more often.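 For each line, cells grew in 96-well plates with the test compound present at a single concentration for 48 hours.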 Activity calls are given as the source filed them. Rule for the calls: active = growth percent below 10; inactive = the rest.

For the experiment, the system named is MDA-MB-468 breast. The experiment in a line: NCI-60 one-dose screen, 48 h (100 = growth as untreated, 0 = no growth, -100 = all killed). To be noted: 10 µM unless noted.
Take `Cc1ccc(C2CC(c3ccc(Nc4ccnc5cc(Cl)ccc45)cc3)=NN2C=O)cc1` (stereo not given): the growth was 33% (inactive).

In the case of `CCN1C(=O)N(CC)C2Nn3c(s/c(=C4\C(=O)N(C)c5ccccc54)c3=O)=NC21` (stereo not given), the growth was 12.2% (inactive).

In the case of `Nc1n[nH]c2cccc(C#Cc3cccc(NC(=O)c4cc(F)cc(C(F)(F)F)c4)c3)c12`, the growth was 92.2% (inactive).

With `CC1(C)CC[C@]23CC[C@]4(C)[C@H](CC[C@@H]5[C@@]6(C)CC[C@H](N)C(C)(C)[C@@H]6CC[C@]54C)[C@H]2[C@H]1OC3`, the growth was 0.703% (active).

Take `Cn1cc(-c2csc(-c3cn(CCCN4CCOCC4)c4ccccc34)n2)c2cccnc21`: the growth was 65.1% (inactive).

In the case of `CC[C@H](C)[C@H](NC(=O)[C@@H](N)CCC(N)=O)C(=O)N[C@@H](Cc1ccc(O)cc1)C(=O)N[C@@H](CCCCN)C(=O)N[C@@H](CCCCN)C(=O)N[C@@H](Cc1ccc(O)cc1)C(=O)N[C@@H](CCCNC(=N)N)C(=O)N[C@H](C(=O)N[C@@H](Cc1c[nH]c2ccccc12)C(=O)N[C@@H](Cc1ccc(O)cc1)C(=O)N[C@@H](CCCNC(=N)N)C(=O)N[C@@H](CCCCN)C(=O)N[C@@H](C)C(=O)N[C@@H](Cc1c[nH]c2ccccc12)C(=O)N[C@@H](CCCCN)C(=O)N[C@H](C(=O)N[C@@H](CC(C)C)C(=O)NCC(=O)N[C@@H](CCCCN)C(=O)N[C@H](C(N)=O)C(C)C)C(C)C)[C@@H](C)O`, the growth is 44.6% (inactive).

Consider `COc1cc(N=Nc2cc(S(=O)(=O)O)cc3cc(S(=O)(=O)O)cc(O)c23)c(C)cc1N=Nc1c(S(=O)(=O)O)cc2cc(Nc3ccccc3)ccc2c1O`, for which the growth was 115% (inactive).

For the compound `S=C(Cc1ccc(-c2ccccc2)cc1)N1CCOCC1`, the growth was 90.8% (inactive).

With `N#Cc1cccc(CN2CCC3=C(C2)C(=O)N(Cc2ccc(Cl)cc2)C2=NCCCN23)c1`, the growth is -16.1% (active).

Regarding `CCn1cc(C2NC(=O)c3cc(F)ccc3N2)c2cccc(Cl)c21` (stereo not given), the growth was 7.04% (active).

Turning to `Cc1nc(-c2ccccc2)cc2c(O)c(C(=O)N/N=C/Cc3ccccc3)[nH]c(=O)c12`, the growth is 111% (inactive).

In the case of `O=C1/C(=C/c2ccc([N+](=O)[O-])o2)Oc2ccccc21`, the growth was -50.9% (active).

In the case of `O=C(Oc1ccc(Cl)cc1[N+](=O)[O-])Oc1ccc(Cl)cc1[N+](=O)[O-]`, the growth is 114% (inactive).

Consider `c1ccc(-c2ccc(-c3ccccc3)[nH]2)cc1`, for which the growth is 70.1% (inactive).

As for `C=C1C(=O)O[C@@H]2C[C@@H](C)CCC(=O)[C@](C)(OC(C)=O)C[C@H](OC(=O)/C(C)=C\C)[C@@H]12`, the growth is 32.7% (inactive).

Take `COc1cc(NC(=O)c2cc(OC)c3ccn(C)c3c2)cc2c1C[C@]1(C)CC[C@@H](O)C(C)(C)[C@H]1O2`: the growth was 69.6% (inactive).

In the case of `CCCCCCCCCCCCCCCCCCOc1ccccc1CC(=O)NCC[N+]1(C)CCCCC1`, the growth is 7.37% (active).

As for `O=C(O)Cc1ccccn1`, the growth is 101% (inactive).

With `COC(=O)[C@@H](NC(=O)[C@@H](OC)[C@@H]1Cc2cc3cc(OC4CC(OC5CC(O)C(O)C(C)O5)C(O)C(C)O4)c(C)c(O)c3c(O)c2C(=O)[C@H]1OC1CC(OC2CC(OC3CC(C)(O)C(O)C(C)O3)C(O)C(C)O2)C(O)C(C)O1)C(C)C` (stereo not given in full), the growth is -3.89% (active).

Regarding `Cc1cccc(-n2c(C)nc3ccc(N4CCCNC4=O)cc3c2=O)c1`, the growth was 99.4% (inactive).

Consider `COc1ccc(/C=N/C2=NNC(C)(c3ccccc3O)N2C(Cc2c[nH]c3ccccc23)C(=O)O)cc1` (stereo not given), for which the growth was -3.81% (active).

Regarding `C=C(C)[C@@H]1CCC=C2CC[C@]3(C)[C@H](CC[C@@H]4[C@@]5(C)CCCNC(C)(C)[C@@H]5CC[C@]43C)[C@H]21`, the growth was -31.5% (active).

Regarding `CCCCCCCCCCCCCCCCCCOc1ccccc1CC(=O)OCC[N+]1(C)CCCCC1`, the growth was -10.3% (active).

As for `Cc1ccc(N2C(=O)/C(=C/C=C/c3ccco3)SC2=S)cc1`, the growth is 50.7% (inactive).

With `c1ccc(Sc2ncccn2)nc1`, the growth is 97% (inactive).

For the compound `O=C(O)c1cccc(CN2CCN(c3cc4c(cc3F)c(=O)c(C(=O)O)cn4C3CC3)CC2)c1O`, the growth was 101% (inactive).

In the case of `Cc1cc(N2CCCC2)nc(NCc2cc(Nc3ccnc4cc(Cl)ccc34)ccc2F)n1`, the growth is -58.7% (active).

Take `N#CCCc1ccc(O)cc1`: the growth was 104% (inactive).

As to `NNc1ncnc2c1ncn2C1OC(CO)C(O)C1O` (stereo not given), the growth is 58.8% (inactive).

For the compound `Nc1nccc2c1ccn2-c1cccc(NC(=O)c2ccc(N3CCOCC3)c(C(F)(F)F)c2)c1`, the growth was -14.2% (active).

Take `CC(C)(C)c1ccc(O)c(CNC2CCCCC2)c1`: the growth is 87% (inactive) and 87.7% (inactive).

Consider `O[C@@H]1CO[C@H]2[C@@H]1OC[C@@H]2O`, for which the growth is 96.3% (inactive).

With `C[C@@H](C(=O)NCCCC#Cc1cnc(Nc2ccc(C#N)cc2)nc1NC1CC1)N(C)C(=O)/C=C/CN(C)C`, the growth is 39.2% (inactive).

With `CCOC(=O)Oc1c(OC)cc(C(=O)O[C@@H]2C[C@@H]3CN4CCc5c([nH]c6cc(OC)ccc56)[C@H]4C[C@@H]3[C@H](C(=O)OC)[C@H]2OC)cc1OC`, the growth was 98.8% (inactive).

With `C=C1C(=O)O[C@H]2[C@H]1CC/C(CNC(=O)/C=C/c1ccccc1F)=C\CC[C@@]1(C)O[C@@H]21`, the growth is -45.5% (active).

For `O=C(Nc1ncc(Cc2ccc(Cl)cc2)s1)c1ccc2c(c1)OCCO2`, the growth is 47.1% (inactive).

As to `NS(=O)(=O)c1ccc(CCN2C(=O)/C(=C\c3ccc(Cl)cc3)C=C2c2ccc(Oc3ccccc3)cc2)cc1`, the growth was 76.7% (inactive).

`O=C(Nc1cccc(C2=NCCN2)c1)c1cccc(C(=O)Nc2cccc(C3=NCCN3)c2)c1`: the growth was 90.8% (inactive).

As for `Oc1cc(O)c2c(=S)cc(-c3ccc(Cl)cc3)oc2c1`, the growth was -6.34% (active).

Regarding `CCC(=O)OC1=CN2C(=NC(c3ccc(N)cc3)=CC2c2cc(OC)c(OC)c(OC)c2)S1` (stereo not given), the growth was 25.5% (inactive).
